Compound activity: PubChem BioAssay, National Center for Advancing Translational Sciences (NCATS)
Integrin act MD = qHTS for Activators of Integrin-Mediated Alleviation for Muscular Dystrophy. alpha7betagal myoblasts, beta-gal FDG fluorescence, 48 h. AID 624291, 2012. Potency, µM (top dose mostly 38.3 µM), hits mostly activators. 350,000 compounds, 0.064% hits; further: nearly all actives have a fitted effect of over 60% in size
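Alpha7betagal+/- myoblasts (passage 13) were plated 16-24 hr, then exposed to compounds (1:260 dilution of DMSO stock) for 48 hours at 37C. After MPER lysis, β-galactosidase reporter activity was read as FDG fluorescence (ex 480/em 540) after 30 minutes.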
TSHR antagonist = Antagonists of the Thyroid Stimulating Hormone Receptor: HTS campaign. AID 504810, 2011. activity change, negative = inhibition, % at 11.5 µM. 330,000 compounds, 0.2% hits. Thyrotropin receptor (Homo sapiens), P16473. TSHR-expressing cells, TSH-stimulated cAMP HTRF, 2 h; stronger effect = lower value;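 active means activity change below a set negative limit, meaning inhibition stronger than a set level, cut at about -70% in these data; inconclusive means activity change between two set negative limits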
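Inhibition of cAMP made by TSHR-expressing cells under TSH stimulation (4nM final, EC80; 2 h, 37 deg C) is quantified with a one-step lysis HTRF kit, anti-cAMP cryptate versus cAMP-d2.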
TCR act = Activators of T cell receptors: qHTS campaign. primary human leukocytes, anti-CD3, IL-2 HTRF, 48 h. Potency, µM (highest dose often 9.22 µM), actives largely listed as activators. 330,000 tested, under 10 active. AID 504894, 2011
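Primary human leukocytes were stimulated with a-CD3 beads plus compounds for 48 hr without co-stimulation; secreted IL-2 was quantified by HTRF using a-IL-2-K (europium cryptate) and a-IL-2-d2, excited at 320nm with acceptor emission read at 665nm.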
Eya2 phos inh = qHTS Assay for Inhibitors of the Phosphatase Activity of Eya2 | Protein phosphatase EYA2 (Homo sapiens), O00167 | recombinant Eya2, OMFP fluorescence dephosphorylation (OMFP is methylfluorescein phosphate) | Potency, µM (series often up to 76.9 µM), actives largely listed as inhibitors | 330,000 compounds, 0.006% hits | AID 488837, 2010
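Eya2 (0.2 uM) preincubated 10 min at ambient with compound, then OMFP substrate added at 50 uM; 10 min reaction in 50 mM HEPES pH 7.5, 50 mM NaCl, 5 uM MgCl2, 0.05% BSA, 1 mM DTT. Fluorescence read at Ex 485/Em 525 nm.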
A number is an active result. The list is not random: actives were taken first. Their share in the collection is about 0.24%. Unless noted, the call rests on the fitted dose curve; in most records, active means well fitted curve in the direction sought with a large enough effect; inconclusive means small, poorly fitted or top-dose-only effect, or another doubt; inactive means no such curve, though single readings can be large; an effect the other way counts as inactive or inconclusive.

Screening CNc1cc(Cl)c2nonc2c1[N+](=O)[O-] returned Integrin act MD inactive, TSHR antagonist -88.7, TCR act inactive and Eya2 phos inh inactive.
Screening COc1ccc(C(=O)c2sc3nc(C)cc(-c4cccs4)c3c2N)cc1OC returned Integrin act MD inactive, TSHR antagonist inactive, TCR act inconclusive and Eya2 phos inh inactive.
`CC12CCC(O)CC1CCC1C2CCC2(C)C(C3=CC(=O)OC3)C(O)CC12O` (stereo not drawn) gave Integrin act MD inactive and TCR act inactive.
Screening CC12CCC(O)CC1CCC1C2CCC2(C)C(C3=CC(=O)OC3)CCC12O (stereo not drawn) returned Integrin act MD inactive and TCR act inactive.
C[C@]12CC[C@H](O)C[C@H]1CC[C@@H]1[C@@H]2C[C@@H](O)[C@]2(C)[C@@H](C3=CC(=O)OC3)CC[C@]12O was read as TSHR antagonist -75.3, TCR act inactive and Eya2 phos inh inactive.
For CN1/C(=C\C=C\C2=[N+](C)c3ccc4ccccc4c3C2(C)C)C(C)(C)c2ccccc21 the results were TSHR antagonist -92.7 and Eya2 phos inh inactive.
For Cc1cccc(NC(=O)Cn2cc(C(=O)C3CC3)c3ccccc32)c1C the results were Integrin act MD inactive, TSHR antagonist inactive, TCR act inactive and Eya2 phos inh inactive.
For Oc1ccc(Cl)cc1Sc1cc(Cl)ccc1O the results were Integrin act MD inactive and TCR act inactive.
Screening C[C@H]1CNC(=O)c2c(C(=O)Nc3ccc(CNC(=O)OC(C)(C)C)cc3)ncn21 returned Integrin act MD 8.91µM.
Screening C[C@]12CC[C@H](O)C[C@H]1CC[C@@H]1[C@@H]2CC[C@]2(C)[C@@H](C3=CC(=O)OC3)CC[C@]12O returned TSHR antagonist -78.1, TCR act inactive and Eya2 phos inh inactive.
For O=C1C=CC2C3C(=O)N(c4ccccc4)C(=O)C3C1N2Cc1ccccc1 (stereo not drawn) the results were Integrin act MD inactive and TCR act inactive.
Screening CC(=O)O[C@H]1[C@H]2O[C@]23[C@@H]2CC[C@]4(O)C[C@@H](O)CC[C@]4(C)C2CC[C@]3(C)[C@H]1c1ccc(=O)oc1 (stereo partly drawn) returned Integrin act MD inactive, TSHR antagonist -79.3, TCR act inactive and Eya2 phos inh inactive.
For COc1ccc(C(=O)CN2CCCCC2)cc1 the results were Integrin act MD 12.6µM, TSHR antagonist inactive, TCR act inactive and Eya2 phos inh inactive.
COC(=O)C1=C(c2ccc(-c3ccccc3)c(F)c2)C[C@@H]2CC[C@H]1N2C(=O)NCCOc1ccccc1 was read as Integrin act MD inactive, TSHR antagonist -89.1, TCR act inactive and Eya2 phos inh inactive.
Screening Cc1ccccc1-[n+]1c(-c2ccccc2)cc(-c2ccccc2)cc1-c1ccccc1 returned Integrin act MD inactive, TSHR antagonist -74.8, TCR act inactive and Eya2 phos inh inactive.
For CCN1C[C@@]2(COC)C3[C@@H](OC)C4[C@@H]1C3([C@@H]1C[C@]3(O)[C@H](OC(=O)c5ccccc5)[C@@H]1[C@]4(OC(C)=O)[C@@H](O)[C@@H]3OC)[C@H](OC)C[C@H]2O the results were TSHR antagonist inactive and Eya2 phos inh inactive.
For CCn1nc(-c2ccccc2)nc2c(=O)n(C)c(=O)nc1-2 the results were Integrin act MD inactive, TSHR antagonist inactive, TCR act inactive and Eya2 phos inh 56.2µM.
O=P(Nc1ccccc1)(Oc1ccccc1)Oc1ccccc1 was read as Integrin act MD inactive, TSHR antagonist inactive, TCR act inactive and Eya2 phos inh inactive.
`CNP(=O)(Oc1ccccc1)OC12CC3CC(CC(C3)C1)C2` (stereo not drawn) gave Integrin act MD 10µM, TSHR antagonist inactive, TCR act inactive and Eya2 phos inh inactive.
CNc1ccc2oc(C[C@H]3O[C@@]4(CC[C@H]3C)O[C@H]([C@H](C)C(=O)c3ccc[nH]3)[C@H](C)C[C@H]4C)nc2c1C(=O)O was read as TSHR antagonist -90.0, TCR act inactive and Eya2 phos inh inactive.
Screening CN(N=O)c1cc(O)ccc1O returned TSHR antagonist inactive and Eya2 phos inh inactive.
`O=C(O)c1ccc[nH]c1=S` gave Integrin act MD inactive, TSHR antagonist inactive, TCR act inactive and Eya2 phos inh inconclusive.
